# Only some compounds are listed: those with a hit (about 11% of all), similar ones and a draw of the others.
# PNC assembly inh: inhibitors of perinucleolar compartment assembly | activity change (PNC), negative = inhibition, % at 10 µM | hit rate 3.1% among 140,000 | PC3M PTB-GFP, PNC prevalence imaging, 16 h; hits give low values | AID 2417;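 active = readout at or below -70, meaning at least 70% loss of cells showing the perinucleolar compartment, a nuclear body marking cancer cells; inconclusive = readout between -30 and a set limit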;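 note: plate controls were DMSO wells for no effect and camptothecin positive control wells for full effect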
#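 Compounds are pinned in duplicate onto adhered PC3M cells stably expressing GFP-tagged PTB and incubated 16 h at 37 C. Cells are then fixed, nuclei stained with Hoechst, and PNC-positive cells counted.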
# ALDH1A1 inh: inhibitors of human aldehyde dehydrogenase 1A1. P00352. hit rate 7.3% among 220,000. AID 1030. Potency, µM (series often up to 75.3 µM), for inactives: at the top dose activity, negative = inhibition, actives largely listed as inhibitors. Purified ALDH1A1, NADH fluorescence, propionaldehyde substrate; active = well fitted inhibition curve with a large enough effect, not every such curve was filed as active; inconclusive = small, poorly fitted or top-dose-only effect, or another doubt; inactive = no such curve, though single readings can be large or run the other way;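 note: potency is the fitted concentration of half-maximal effect; plate controls were no enzyme wells and a reference inhibitor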
# Target sequence (P00352 whole entry, looked up): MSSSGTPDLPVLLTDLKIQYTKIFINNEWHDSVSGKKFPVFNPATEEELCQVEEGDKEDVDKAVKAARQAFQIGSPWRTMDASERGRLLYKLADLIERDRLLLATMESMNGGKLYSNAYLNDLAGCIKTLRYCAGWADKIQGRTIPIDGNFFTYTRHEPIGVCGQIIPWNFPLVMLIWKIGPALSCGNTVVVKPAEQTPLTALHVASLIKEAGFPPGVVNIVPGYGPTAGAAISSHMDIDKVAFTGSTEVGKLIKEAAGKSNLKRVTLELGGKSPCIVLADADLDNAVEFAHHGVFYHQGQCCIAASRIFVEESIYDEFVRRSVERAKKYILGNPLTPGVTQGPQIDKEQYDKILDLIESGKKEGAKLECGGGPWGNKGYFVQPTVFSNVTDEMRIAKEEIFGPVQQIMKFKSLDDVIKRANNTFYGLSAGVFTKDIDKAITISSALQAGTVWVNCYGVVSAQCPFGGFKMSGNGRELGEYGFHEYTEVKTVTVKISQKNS
# HTT aggregate: mutant huntingtin aggregation inhibition | PC12 HttQ103-GFP aggregates, Acumen cytometry, 40 h | Potency, µM (top dose mostly 46.1 µM), for the others: at the highest dose activity change, negative = inhibition, usual class: inhibitors | hit rate 1.1% among 220,000 | AID 1688; note: potency is the fitted concentration of half-maximal effect; % is set by controls: 0 for no effect and ±100 for the full control effect; nearly all actives have a fitted effect of over 60% in size
#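 Using laser scanning cytometry, GFP-positive aggregates were counted after lysis of PC12 cells induced with 100 nM tebufenozide to express HTT exon 1 Q103–GFP. Compounds were tested in titration.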
# HPGD block: blocks human HPGD enzyme activity | Potency, µM, for inactives: top-dose activity change, negative = inhibition, most hits filed as inhibitors | hit rate 4.3% among 150,000 | P15428 | purified HPGD, NADH fluorescence kinetic, PGE2 substrate; active = well fitted inhibition curve with a large enough effect, not every such curve was filed as active; inconclusive = small, poorly fitted or top-dose-only effect, or another doubt; inactive = no such curve, though single readings can be large or run the other way; note: potency is the fitted concentration of half-maximal effect; % is set by controls: 0 for no effect and ±100 for the full control effect
# Target sequence (P15428 whole entry, looked up): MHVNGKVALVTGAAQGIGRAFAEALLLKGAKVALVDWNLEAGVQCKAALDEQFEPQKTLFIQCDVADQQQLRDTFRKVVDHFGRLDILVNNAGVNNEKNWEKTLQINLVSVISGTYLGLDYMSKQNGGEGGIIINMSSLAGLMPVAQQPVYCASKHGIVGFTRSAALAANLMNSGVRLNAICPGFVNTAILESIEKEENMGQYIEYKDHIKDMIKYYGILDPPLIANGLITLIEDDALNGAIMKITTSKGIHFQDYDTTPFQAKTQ
#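 20 nM HPGD preincubated 15 min at room temperature with compound in 50 mM Tris-HCl pH 8, 0.01% Tween 20. Started with 1 mM NAD+ and 30 uM prostaglandin E2; NADH fluorescence (360/450 nm) read 5 times over 30-s intervals, last minus first.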
# GoLoco inh red: blocks human Gai1 binding to RGS12 GoLoco peptide, red readout; hit rate 0.44% among 230,000; Potency, µM (highest dose often 61.6 µM), for the others: at the highest dose activity, negative = inhibition, hits mostly inhibitors; Gai1:RGS12 GoLoco peptide FP, rhodamine, 10 min; P63096; AID 880; active = well fitted inhibition curve with a large enough effect, not every such curve was filed as active; inactive = no such curve, though single readings can be large or run the other way; note: potency is the fitted concentration of half-maximal effect; % is set by controls: 0 for no effect and ±100 for the full control effect; nearly all actives have a fitted effect of over 30% in size
# HTT cytoprotect: Huntington cell model cytoprotection by ATP luminescence; PC12 HTT-Q103 induced, cytoprotection, ATP luminescence, 40 h; Potency, µM (titrated, usually from 56.4 µM), for inactives: cytoprotection (ATP increase), usual class: activators; hit rate 0.14% among 230,000; AID 1471; note: potency is the fitted concentration of half-maximal effect; % of control where 0% means no effect; nearly all actives have a fitted effect of over 45% in size
#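 Huntington model: PC12 line, ecdysone-inducible HTTQ103 exon1–GFP, tebufenozide 100 nM. Test articles in a dose series. Endpoint luminescence from cellular ATP.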
# An asterisk follows results filed as active; ? = inconclusive; · = no result shown; ! = a repeat was not active; [ ] = remark or other dose. Unless noted, calls come from the whole dose curve; as a rule, active = well fitted curve in the direction sought with a large enough effect; inconclusive = small, poorly fitted or top-dose-only effect, or another doubt; inactive = no such curve, though single readings can be large; an effect the other way counts as inactive or inconclusive.
SMILES,PNC assembly inh,ALDH1A1 inh,HTT aggregate,HPGD block,GoLoco inh red,HTT cytoprotect
CC(=O)NNc1ccccc1,·,-5.1%,·,-2.4%,-33.3%,6.2%
N#C/C(=C\c1ccc(O)c(O)c1)C(N)=S,·,2.24µM*,·,8.91µM*,58.4%,-14.1%
O=C1NC(=O)N(Cc2ccco2)C(=O)/C1=C/c1ccc(-c2cccc([N+](=O)[O-])c2)o1,18.6,7.08µM*,20.3%,5.01µM*,2.0%,13.1%[10 µM]
O=P(Nc1ccccc1)(Nc1ccccc1)Oc1ccc(Cl)cc1,14.0,-3.1%,-8.1%,5.62µM*,7.2%,-17.9%
Cc1ccc(N2C(=O)/C(=C/c3ccc(CN(CCC#N)S(C)(=O)=O)o3)C(=O)NC2=S)cc1,21.6,22.4µM*,-7.2%,22.4µM*,91.8%,8.3%
O=C1CC(N2CC=C(c3ccc(F)cc3)CC2)C(=O)N1c1ccc(F)cc1 (centres undefined),-9.2,?,-11.0%,-8.5%,49.6%,-14.0%
Cc1ccc(CC2C(=O)N(C)C(=O)N(C)C2=O)s1,?,20µM*,28.9%,?,-44.6%,-3.2%[10 µM]
CCCn1c(C(=O)c2ccc(OC)cc2)nc2ccccc21,·,-11.1%,-5.8%[9.22 µM],·,10.3%,10.9%[10 µM]
O=C1C=CC(=O)c2c(O)cccc21,·,12.6µM*,·,14.1µM*,-6.2%,-71.5%
Cc1cc(C)cc(N2C(=O)NC(=O)/C(=C\c3cccn3-c3ccc(Cl)cc3)C2=O)c1,?,?,-16.7%,?,64.8%,-12.5%
FC(Cl)(Cl)Cl,·,7.8%,·,-3.6%,-64.0%,-8.4%
ClCCl,·,?,·,-7.0%,-12.9%,20.8%
O=C1NC(=O)C(=Cc2ccccc2OCCOc2ccc([N+](=O)[O-])cc2)C(=O)N1,·,14.1µM*,-1.3%,·,20.5%,-36.0%
C[CH2][Hg][S]c1ccccc1C(=O)O,·,0.178µM*,2.51µM*,0.282µM*,28.2µM*,-323.0%
CCN(CC)C(=O)c1ccc(NC(=O)c2cccc(F)c2)cc1,0.6,1.1%,-5.1%,14.1µM*,-2.5%,-2.4%[10 µM]
O=[N+]([O-])c1ccccc1CCl,·,12.6µM*,·,1.9%,2.4%,?
O=C(Nc1nnc(SCc2ccccc2Cl)s1)C1COc2ccccc2O1 (centres undefined),6.1,?,-10.2%,15.8µM*,4.6%,-6.7%
COc1ccc(C(C)=O)cc1CC(C(=O)c1ccc(C)cc1)N(C)C (centres undefined),16.7,4.1%,?,-14.0%,10.7%,1.6%[10 µM]
CC(=NCc1cccnc1)c1c(O)n(-c2ccccc2)c(=O)[nH]c1=O,6.2,-2.4%,-1.3%,-2.6%,-5.0%,-15.9%
CN1C(=O)C(=Cc2ccccc2OCc2ccccc2Cl)C(=O)N(C)C1=O,?,2.82µM*,-5.3%,15.8µM*,127.4%,0.0%[1.9 µM]
NCC(=O)c1ccccc1,·,?,·,-6.7%,8.6%,·
N#CC(Cl)(Cl)Cl,·,20µM*,·,-2.7%,10.2%,-12.8%
CCCCn1c(O)c(C(CC)=Nc2ccc(OCC)cc2)c(=O)[nH]c1=O,15.6,1.8%,-2.4%,-14.7%,6.3%,-0.3%[0.074 µM]
O=P(NS(=O)(=O)c1ccc(Cl)cc1)(Oc1ccccc1)Oc1ccccc1,-100.0*,-1.6%,-0.6%,-13.9%,-3.0%,2.3%[10 µM]
CC[C@@H]1/C=C/C=C/C[C@H](C)[C@@H](O)[C@](C)(O)C(=O)[C@H](C)[C@@H](O)[C@H](C)C(=O)[C@H](C)[C@@H](O)[C@H](C)/C=C/C(=O)O[C@H]2[C@@H](C)[C@@H](CC1)O[C@@]1(CC[C@@H](C)[C@@H](C[C@H](C)O)O1)[C@@H]2C,·,?,·,·,-0.2%,-6.8%
SMILES,PNC assembly inh,ALDH1A1 inh,HTT aggregate,HPGD block,GoLoco inh red,HTT cytoprotect
C#CCN[C@@H](C)Cc1ccccc1,·,·,·,·,·,25.2%[1.9 µM]
Cc1c(C(=O)c2cccc3ccccc23)c2cccc3c2n1[C@H](CN1CCOCC1)CO3,·,11.2µM*!,·,-22.5%,-58.4%,-11.3%
O=Cc1ccc(Cl)cc1Cl,·,-14.2%,·,-6.9%,-0.2%,-2.6%
COc1ccc(CC2C(=O)N(C)C(=O)N(C)C2=O)c(OC)c1,4.0,-15.6%,3.4%,-4.1%,-24.0%,1.3%[0.074 µM]
Cn1cccc1/C=C1/C(=O)NC(=O)N(C(C)(C)C)C1=O,·,·,-20.1%[9.22 µM],·,11.2%,23.4%[10 µM]
Oc1cc2c(cc1O)[C@H]1c3ccccc3CN[C@H]1CC2,·,?,·,8.91µM*,-16.9%,-28.5%
Cn1ccc(NC(=O)CCl)n1,·,20µM*,?,·,-6.9%,-284.2%
COC(=O)[C@@]1(Cc2ccccc2)[C@H]2c3cc(C(=O)N(C)C)n(C)c3C[C@H]2CN1C(=O)c1ccccc1,·,2.9%,·,-3.0%,11.6%,-8.7%
C#CCO,·,22.4µM*,·,-1.9%,-2.1%,34.8%
O=CC1=C(N2CCOCC2)/C(=C\c2ccccc2)CC1,·,3.55µM*,10.1%,·,-6.5%,-7.9%
O=S1OCC2C(CO1)C1(Cl)C(Cl)=C(Cl)C2(Cl)C1(Cl)Cl (centres undefined),·,3.0%,·,-4.2%,7.5%,6.1%
COC(=O)[C@@H]1C[C@@]2(O)[C@H](O)[C@H](O)[C@H](O)C[C@H]2N1Cc1cccnc1,·,-6.9%,·,-6.0%,-17.9%,3.8%
CCOC(=O)C(O)(c1ccc(NC(=S)NC(=O)c2ccc(Cl)cc2Cl)c(C)c1)C(F)(F)F (centres undefined),-15.4,17.8µM*,-6.3%,-23.1%,0.9%,14.4%[10 µM]
CCC(=NCCc1c[nH]c2ccccc12)c1c(O)n(C)c(=O)n(C)c1=O,9.1,2.9%,7.94µM*,-4.7%,9.7%,-28.4%
O=C(O)C[SH+]CC(=O)O.O=C(O)C[SH+]CC(=O)O.[Cu],·,·,·,-4.8%,2.2%[14.2 µM],·
